Source: PubChem BioAssay (NCI)
The panel holds about 83,000 compounds, 20% with a hit somewhere; the sample as a whole holds those more often.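 Cell lines were cultured in 96-well plates, exposed to a single compound concentration, and assessed for percent growth 48 hours later.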 Values without a mark were called inactive. The source made the active and inactive calls. The calls were made as follows: active = growth percent below 10; inactive = the rest.

How the values were obtained:
Assay in all cases: NCI-60 one-dose screen, 48 h (100 = growth as untreated, 0 = no growth, -100 = all killed)
Settings in all cases: 10 µM unless noted
HCT-15 colon = system: HCT-15 colon
HT29 colon = system: HT29 colon
SNB-75 CNS = system: SNB-75 CNS
SNB-19 CNS = system: SNB-19 CNS
U251 CNS = system: U251 CNS
PC-3 prostate = system: PC-3 prostate
SK-MEL-5 melanoma = system: SK-MEL-5 melanoma
UACC-62 melanoma = system: UACC-62 melanoma
LOX IMVI melanoma = system: LOX IMVI melanoma
SK-MEL-28 melanoma = system: SK-MEL-28 melanoma
SK-MEL-2 melanoma = system: SK-MEL-2 melanoma
EKVX NSCLC = system: EKVX NSCLC
SN12C renal = system: SN12C renal
UO-31 renal = system: UO-31 renal
TK-10 renal = system: TK-10 renal
ACHN renal = system: ACHN renal
CAKI-1 renal = system: CAKI-1 renal
A498 renal = system: A498 renal
CCRF-CEM leukemia = system: CCRF-CEM leukemia
MOLT-4 leukemia = system: MOLT-4 leukemia

Structure (SMILES)	growth (HCT-15 colon)	growth (HT29 colon)	growth (SNB-75 CNS)	growth (SNB-19 CNS)	growth (U251 CNS)	growth (PC-3 prostate)	growth (SK-MEL-5 melanoma)	growth (UACC-62 melanoma)	growth (LOX IMVI melanoma)	growth (SK-MEL-28 melanoma)	growth (SK-MEL-2 melanoma)	growth (EKVX NSCLC)	growth (SN12C renal)	growth (UO-31 renal)	growth (TK-10 renal)	growth (ACHN renal)	growth (CAKI-1 renal)	growth (A498 renal)	growth (CCRF-CEM leukemia)	growth (MOLT-4 leukemia)
COC1/C=C/OC2(C)Oc3c(C)c(O)c4c(O)c(c(/C=N/N(c5ccccc5)c5ccccc5)c(O)c4c3C2=O)NC(=O)C(C)=C/C=C/C(C)C(O)C(C)C(O)C(C)C(OC(C)=O)C1C (stereo not given)	41.4%	45.5%	66.9%	71.2%	41.8%	38.7%	-98.8% (active)	48.3%	47.4%	39.1%	82.2%	67%	70.9%	65.8%	55.8%	65%	66.8%	91.3%	21.7%	35.1%
COC1C(O)CC(OC2CC(OC3CC(O[C@@H]4C(=O)c5c(cc6cc(OC7CC(OC8CC(O)C(O)C(C)O8)C(O)C(C)O7)c(C)c(O)c6c5O)CC4[C@H](OC)C(=O)O)OC(C)C3O)OC(C)C2O)OC1C (stereo not given in full)	48.6%	20.3%	-22.7% (active)	21.4%	0.444% (active)	21.8%	-45.9% (active)	-0.0213% (active)	-12.7% (active)	3.33% (active)	-34.2% (active)	40.4%	20.7%	1.52% (active)	34.1%	2.86% (active)	18.1%	-15.2% (active)	46.1%	27.2%
COc1ccc(/C=N/NC(=O)Cn2c(-c3ccc(S(C)(=O)=O)cc3)nc3ccccc32)cc1	98.8%	103%	101%	100%	106%	93.2%	96.7%	90.8%	114%	102%	107%	97%	99.9%	75.9%	109%	105%	93%	95%	106%	141%
COc1ccc(C(O)c2cc3c(N)c(C(=O)Nc4cccc5ccccc45)sc3nc2C)cc1 (stereo not given)	6.45% (active)	6.41% (active)	32.5%	25%	20.1%	14.1%	-47.4% (active)	18.6%	19.1%	57.6%	35.8%	41.8%	14.4%	25.8%	63.8%	22%	15.5%	-13.1% (active)	13.2%	10.9%
CS(=O)(=O)Nc1cc(-c2ccc3ncnc(Nc4ccc5c(cnn5Cc5ccncc5)c4)c3c2)cnc1Cl	92.3%	64.8%	8.94% (active)	60%	52.7%	57.7%	52.5%	32.5%	22%	32.5%	-0.132% (active)	75.9%	54.7%	57.5%	39.1%	89.9%	40.7%	2.83% (active)	33.1%	57.1%
C#COc1cccc(Nc2ncnc3cc(NC(=O)[C@H](C)Cl)ccc23)c1	9.91% [6.25 µM] (active)	1.38% [6.25 µM] (active)	3.55% [6.25 µM] (active)	19.3% [6.25 µM]	3.14% [6.25 µM] (active)	95.3% [6.25 µM]	9.1% [6.25 µM] (active)	22.1% [6.25 µM]	5.47% [6.25 µM] (active)	29.4% [6.25 µM]	9.63% [6.25 µM] (active)	20.3% [6.25 µM]	10.6% [6.25 µM]	27.1% [6.25 µM]	9.65% [6.25 µM] (active)	17.1% [6.25 µM]	26.2% [6.25 µM]	2.08% [6.25 µM] (active)	102% [6.25 µM]	98.6% [6.25 µM]
O=c1oc2c(cc1-c1ccccc1)c[n+]([O-])c1ccccc21	103%	103%	93%	97.9%	97.9%	97%	98.1%	97.4%	101%	109%	109%	98.1%	97.2%	90.4%	107%	97.3%	90.6%	105%	101%	102%
Nc1cc(-c2ccc(Cl)cc2)nn1-c1nnc(/C=C/c2ccco2)c(=O)[nH]1	38.1%	44.2%	67.3%	57.8%	50.6%	52.6%	46%	52.5%	49.9%	66.4%	87.9%	41.7%	68.2%	3.92% (active)	51.2%	29.4%	1.03% (active)	33.8%	33.9%	44.4%
O=C(CCCCCCCC(=O)N1CCCCC1)N1CCCCC1	96.8%	106%	78.8%	105%	102%	95.3%	97.1%	91%	88.1%	102%	103%	100%	99.4%	71.4%	97.3%	97.8%	89.4%	94.2%	116%	126%
CCCC(O)Cn1ncc(C(=O)OCC)c1NC(=O)NCc1cccc(C(F)(F)F)c1 (stereo not given)	104%	85.9%	101%	104%	105%	64.7%	93.6%	80.1%	87.5%	105%	73.4%	90.5%	93.7%	65%	90.4%	97.7%	83.8%	99%	5.39% (active)	62%
c1ccc(-c2nc3ccccc3[nH]2)c(OCCCCCOc2ccccc2-c2nc3ccccc3[nH]2)c1	58%	74.8%	89.8%	91.7%	74.5%	43.4%	58.9%	59.1%	62%	45.9%	85.4%	68.2%	63.4%	58.6%	100%	89.4%	104%	71.5%	-44.1% (active)	56.3%
COc1ccc(C/C(C)=C(\c2ccc(O)cc2)c2ccc(OCCN3CCCCC3)cc2)cc1	72.7%	22.5%	77%	97.1%	72.6%	67.4%	86.1%	90.5%	84.4%	90.3%	114%	90.1%	89.9%	56.6%	85.2%	93.1%	104%	110%	54.4%	38.4%
Cc1ccc2c(/C=C/C(=O)c3cc(CN4CCOCC4)c(O)c4nc(C)ccc34)cc(CN3CCOCC3)c(O)c2n1	0.566% (active)	-6.31% (active)	23.3%	36.4%	-24% (active)	19.9%	4.68% (active)	-0.641% (active)	-66.8% (active)	-19.9% (active)	-2.61% (active)	31.5%	7.92% (active)	-16.8% (active)	17.8%	-26.3% (active)	12.9%	-16.5% (active)	3.28% (active)	-2.3% (active)
Cn1cc(-c2nc3c(F)cc4[nH]ncc4c3c3c2CCCC3)c(C(F)(F)F)n1	23.7%	37.1%	22.5%	75.3%	59.8%	0.262% (active)	40.2%	29.5%	28.7%	51%	49.2%	38.3%	49.4%	18.1%	24.7%	28.4%	18.6%	-15.1% (active)	-8.03% (active)	-18.9% (active)
COc1ccc(C2[C@@H](c3ccccc3)C(=O)N2c2cc(OC)c(OC)c(OC)c2)cc1F (stereo not given in full)	8.76% (active)	-19.2% (active)	66.2%	30.6%	7.17% (active)	23.8%	-15.6% (active)	15.1%	19%	63.6%	2.73% (active)	34.7%	32.6%	38%	43.7%	34.2%	30.8%	2.92% (active)	6.85% (active)	5.7% (active)
